PubChem BioAssay (NCI)
The panel holds about 83,000 compounds, 20% with a hit somewhere; the sample as a whole holds those more often.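 Percent growth is the endpoint: 0 to 100 indicates growth inhibition (40 means 60% inhibition), 0 means no net growth, and negative values indicate cell death.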 Active and inactive are the calls of the source. Rule for the calls: active = growth percent below 10; inactive = the rest.

How the values were obtained:
Test in all cases: NCI-60 one-dose screen, 48 h (100 = growth as untreated, 0 = no growth, -100 = all killed)
Settings in all cases: 10 µM unless noted
T-47D breast = test system: T-47D breast
BT-549 breast = test system: BT-549 breast
MDA-MB-435 melanoma = test system: MDA-MB-435 melanoma
SW-620 colon = test system: SW-620 colon
MCF7 breast = test system: MCF7 breast
HCT-116 colon = test system: HCT-116 colon
KM12 colon = test system: KM12 colon
HCC-2998 colon = test system: HCC-2998 colon

Measured: growth

COc1cc2c(cc1OC)C(=O)/C(=C/c1cc(C)c(O)c(C)c1)S2
inactive: T-47D breast 42% | BT-549 breast 36.9% | SW-620 colon 33.4% | MCF7 breast 20% | HCT-116 colon 23.1% | KM12 colon 26.2%
active: MDA-MB-435 melanoma -9.36%

Cc1ccc(NC(=O)c2cc(-c3nc4ccccc4s3)c(=O)n(NS(=O)(=O)c3ccc(Cl)cc3)c2N)cc1
inactive: T-47D breast 98.7% | BT-549 breast 115% | MDA-MB-435 melanoma 99.4% | SW-620 colon 111% | MCF7 breast 93.7% | HCT-116 colon 95.6% | HCC-2998 colon 118% | KM12 colon 98.8%

O=C(CSc1nc2ccccc2[nH]1)NCc1ccccc1
inactive: T-47D breast 92% | BT-549 breast 105% | MDA-MB-435 melanoma 95.8% | SW-620 colon 99.2% | MCF7 breast 95.5% | HCT-116 colon 107% | HCC-2998 colon 102% | KM12 colon 105%

Brc1ccc(Nc2csc(-c3ccccn3)n2)cc1
inactive: T-47D breast 82.6% | BT-549 breast 101% | MDA-MB-435 melanoma 100% | SW-620 colon 71% | MCF7 breast 87.2% | HCT-116 colon 88.8% | HCC-2998 colon 92.2% | KM12 colon 72.7%

COc1ccc(NC(=O)c2cc(NCc3cc(O)ccc3O)ccc2O)cc1
inactive: T-47D breast 68.4% | BT-549 breast 71.8% | MDA-MB-435 melanoma 99.7% | SW-620 colon 100% | MCF7 breast 75.6% | HCT-116 colon 96.9% | KM12 colon 88.3%

CC(=O)[C@@H]1CC[C@]2(CO)CC[C@]3(C)[C@H](CC[C@@H]4[C@@]5(C)CCCNC(C)(C)[C@@H]5CC[C@]43C)[C@@H]12
inactive: T-47D breast 103% | BT-549 breast 101% | MDA-MB-435 melanoma 96.8% | SW-620 colon 103% | MCF7 breast 87.1% | HCT-116 colon 94.3% | KM12 colon 101%

Cc1cccc(C)c1N=c1oc2ccc(Cl)cc2nc1-c1ccccc1O
inactive: T-47D breast 37.8% | BT-549 breast 107% | MDA-MB-435 melanoma 99.3% | SW-620 colon 91% | MCF7 breast 67.9% | HCT-116 colon 76.6% | KM12 colon 98.9%

CCc1c(Cl)nc(N)nc1Nc1ccc(C)c(C)c1
inactive: T-47D breast 91.2% | BT-549 breast 106% | MDA-MB-435 melanoma 99.6% | SW-620 colon 102% | MCF7 breast 83.1% | HCT-116 colon 76% | KM12 colon 99.2%

COc1ccc(C(=O)c2nc3ccccc3n2CC(=O)c2ccc(Cl)cc2)cc1
active: MDA-MB-435 melanoma -55.4%
inactive: T-47D breast 35.2% | BT-549 breast 47.9% | SW-620 colon 15.8% | MCF7 breast 11.9% | HCT-116 colon 10.3% | KM12 colon 28.4%

CCc1ccc(-c2cn3ccnc3c(-c3ccc4ncn(Cc5ccccc5)c4c3)n2)cc1
active: T-47D breast 5.18%
inactive: BT-549 breast 84.1% | MDA-MB-435 melanoma 49.1% | SW-620 colon 81.2% | MCF7 breast 42% | HCT-116 colon 38.8% | KM12 colon 54.3%

[O-][n+]1c(Cl)cc(Cl)c2ccccc21
inactive: T-47D breast 97.7% | MDA-MB-435 melanoma 101% | SW-620 colon 107% | MCF7 breast 97.4% | HCT-116 colon 103% | HCC-2998 colon 104% | KM12 colon 95.1%

COc1ccc(OC)c(CCn2cncc2-c2c[nH]c3ccccc23)c1
inactive: T-47D breast 45.8% | BT-549 breast 83.8% | MDA-MB-435 melanoma 58.9% | MCF7 breast 71% | HCT-116 colon 77.7% | KM12 colon 89.1%

c1ccc2c(-c3nccs3)c[nH]c2c1
inactive: T-47D breast 96.3% | BT-549 breast 86.6% | MDA-MB-435 melanoma 101% | SW-620 colon 99.1% | MCF7 breast 79.8% | HCT-116 colon 95.7% | KM12 colon 96.3%

Oc1c(Cl)cc(Cl)c(Cl)c1CNCCNCc1c(O)c(Cl)cc(Cl)c1Cl
inactive: T-47D breast 20.2% | MDA-MB-435 melanoma 37.1% | SW-620 colon 31.5% | MCF7 breast 15.6% | HCT-116 colon 13.9% | HCC-2998 colon 25.2% | KM12 colon 24%

COc1ccc(-c2cnc3c(-c4cccc5cnccc45)cnn3c2)cc1
inactive: BT-549 breast 50.1% | MDA-MB-435 melanoma 62.9% | SW-620 colon 60.7% | MCF7 breast 78.7% | HCC-2998 colon 99.1% | KM12 colon 63.1%
active: HCT-116 colon -15%

COC(=O)C(OC(C)=O)C(OC(C)=O)c1ccc(OC)c(OC)c1 (stereo unspecified)
inactive: T-47D breast 75.4% | BT-549 breast 104% | MDA-MB-435 melanoma 106% | SW-620 colon 118% | MCF7 breast 85.4% | HCT-116 colon 81.8% | KM12 colon 102%

N#Cc1c(-c2cccc([N+](=O)[O-])c2)nc(SCC(=O)c2ccc(Cl)cc2)[nH]c1=O
inactive: T-47D breast 105% | BT-549 breast 99.7% | MDA-MB-435 melanoma 100% | SW-620 colon 98.4% | MCF7 breast 105% | HCT-116 colon 105% | KM12 colon 99.4%

O=C(Nc1ccccc1C(=O)N/N=C(\c1ccccc1)c1ccccn1)c1ccc(F)cc1
inactive: T-47D breast 12.7% | BT-549 breast 16.1% | MDA-MB-435 melanoma 29.5% | SW-620 colon 30.2% | MCF7 breast 12.7% | HCT-116 colon 17% | KM12 colon 26.6%

N/C(=N\C(N)=N\c1nc2ccccc2s1)c1cnccn1
active: MDA-MB-435 melanoma 4.7% | HCT-116 colon 8.53% | KM12 colon 8.11%
inactive: T-47D breast 18.2% | BT-549 breast 38.3% | SW-620 colon 11.4% | MCF7 breast 11.4%

COc1cc(/C=N/NC(=O)c2cnn3c2NC(c2ccccc2)C3)ccc1Oc1ccccc1 (stereo unspecified)
inactive: T-47D breast 28.6% | SW-620 colon 24.9% | KM12 colon 16.6%
active: BT-549 breast 6.76% | MDA-MB-435 melanoma -22.9% | MCF7 breast 9.6% | HCT-116 colon 1.82%

NC(=O)CSSCC(N)=O
inactive: T-47D breast 103% | MDA-MB-435 melanoma 91.6% | SW-620 colon 95.3% | MCF7 breast 103% | HCT-116 colon 91.6% | KM12 colon 101%

O=S(=O)(NCCNc1nccc(-c2c(-c3cccc(F)c3)nc3sccn23)n1)c1ccc(Cl)cc1
inactive: T-47D breast 43.2% | BT-549 breast 71.3% | MDA-MB-435 melanoma 26.3% | SW-620 colon 59.6% | MCF7 breast 24.7% | HCT-116 colon 34% | KM12 colon 47.7%

O=C(/C=C(/C=C/c1coc2ccccc12)OB(F)F)/C=C/c1coc2ccccc12
inactive: T-47D breast 88.1% | BT-549 breast 99.3% | MDA-MB-435 melanoma 48.1% | SW-620 colon 86.3% | MCF7 breast 82.8% | HCT-116 colon 75.3% | KM12 colon 91.3%

N#C/C(=C\c1ccc([N+](=O)[O-])s1)c1nc2cc(Br)ccc2s1
active: T-47D breast 4.46% | BT-549 breast -13% | MDA-MB-435 melanoma 0.206% | MCF7 breast -14.2% | HCT-116 colon -66.4% | HCC-2998 colon -8.27%
inactive: KM12 colon 16.2%

Cc1c(C(=O)NCCC(=O)NO)sc2ncnc(Nc3ccc(F)c(Cl)c3)c12
inactive: T-47D breast 107% | BT-549 breast 114% | MDA-MB-435 melanoma 102% | SW-620 colon 101% | MCF7 breast 95.2% | HCT-116 colon 107% | KM12 colon 104%

COc1cc(NC(C)CCCNC(=O)CCC(=O)NCCCNCCCCCCCCNCCCNC(=O)CCC(=O)NCCCC(C)Nc2cc(OC)cc3cccnc23)c2ncccc2c1 (stereo unspecified)
inactive: BT-549 breast 95.2% | MDA-MB-435 melanoma 70.7% | SW-620 colon 78% | MCF7 breast 34.6% | HCT-116 colon 52.5% | KM12 colon 82.1%
active: T-47D breast 7.63%

N#Cc1cccc(-c2ccc3c(c2)NC(=O)/C3=C\c2ccc[nH]2)c1
inactive: BT-549 breast 17.4% | MDA-MB-435 melanoma 43.9% | SW-620 colon 51.6% | MCF7 breast 10.1% | HCT-116 colon 73% | KM12 colon 20.4%
active: T-47D breast -28.7%

Cc1nc(N)nc(N[C@@H](C)c2nc3cccc(NCc4ccc(C(=O)NO)cc4)c3c(=O)n2-c2ccccc2)n1
inactive: T-47D breast 22.3% | BT-549 breast 99% | MDA-MB-435 melanoma 64.7% | SW-620 colon 49.5% | MCF7 breast 74.9% | HCT-116 colon 56.3% | KM12 colon 92.9%

CCOC(=O)c1nc2c3ccccc3ccn2c1C(=O)OCC
inactive: T-47D breast 98.2% | BT-549 breast 103% | MDA-MB-435 melanoma 105% | MCF7 breast 95.9% | HCT-116 colon 104% | HCC-2998 colon 103% | KM12 colon 100%

O=C(CCN1CCCC1)c1ccc([N+](=O)[O-])cc1
inactive: T-47D breast 88.6% | MDA-MB-435 melanoma 107% | SW-620 colon 105% | MCF7 breast 87.6% | HCT-116 colon 105% | HCC-2998 colon 94.8% | KM12 colon 105%
